Measured values published in PubChem BioAssay (EPA / NIEHS).
Active and inactive are the calls of the source. How the source made its calls: active means hit-call score of the fitted dose curve at least 0.9, where 1 is the maximum; inactive means score below 0.9.

Assays:
[1] = read-out: Fatty acid synthase (Homo sapiens) (UniProt P49327); assay: LTEA_HepaRG_FASN: Life Technologies and Expression Analysis (LTEA) Assay for Fatty Acid Synthase (FASN) using HepaRG (AID 2283448); conditions: mRNA level, 48 h; actives raise or lower the signal
Outline: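 HepaRG, 48 h exposure, 8-pt half-log series top 100 uM, 0.5% DMSO vehicle, duplicates. Readout: FASN transcript by Fluidigm qRT-PCR; housekeeping-normalized; bidirectional curve fit vs DMSO baseline.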

[2] = read-out: Cyclin D2 (CCND2), CCND2 (gene 894); assay: LTEA_HepaRG_CCND2: Life Technologies and Expression Analysis (LTEA) Assay for Cyclin D2 (CCND2) using HepaRG (AID 2283449); conditions: mRNA level, 48 h; actives raise or lower the signal
Outline: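 CCND2 transcript levels, quantified by qRT-PCR and normalised to three housekeeping genes, were fitted bidirectionally against 0.5% DMSO. HepaRG cultures were dosed 48 h in duplicate with an 8-point half-log series up to 100 uM.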

[3] = read-out: Cyclin Dependent Kinase Inhibitor 1A (CDKN1A), CDKN1A (gene 1026); assay: LTEA_HepaRG_CDKN1A: Life Technologies and Expression Analysis (LTEA) Assay for Cyclin Dependent Kinase Inhibitor 1A (CDKN1A) using HepaRG (AID 2283450); conditions: mRNA level, 48 h; actives raise or lower the signal
Outline: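 Differentiated HepaRG cells in serum-free induction medium, exposed 48 h in duplicate to eight half-log concentrations up to 100 uM in 0.5% DMSO. mRNA measured by TaqMan qRT-PCR, normalized to ACTB, GAPDH, POLR2A; bidirectional fit versus DMSO.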

[4] = read-out: Cyclin D1 (CCND1), CCND1 (gene 595); assay: LTEA_HepaRG_CCND1: Life Technologies and Expression Analysis (LTEA) Assay for Cyclin D1 (CCND1) using HepaRG (AID 2283451); conditions: mRNA level, 48 h; actives raise or lower the signal;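 further: TaqMan qRT-PCR transcript level normalised to ACTB GAPDH and POLR2A housekeeping genes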
Outline: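 Differentiated HepaRG cells exposed 48 h in serum-free induction medium to eight half-log concentrations from 100 uM top, 0.5% DMSO, duplicates. CCND1 mRNA measured by Fluidigm TaqMan qRT-PCR, normalised to ACTB, GAPDH, POLR2A; bidirectional fit.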

[5] = read-out: flavin-containing dimethylaniline monooxygenases 3 (FMO3), FMO3 (gene 2328); assay: LTEA_HepaRG_FMO3: Life Technologies and Expression Analysis (LTEA) Assay for flavin-containing dimethylaniline monooxygenases 3 (FMO3) using HepaRG (AID 2283453); conditions: mRNA level, 48 h; actives raise or lower the signal
Outline: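 Eight-point concentration-response in serum-free HepaRG cultures (top 100 uM, 0.5% DMSO, 48 h). Read-out: FMO3 mRNA level normalized to three endogenous control genes, fitted bidirectionally versus vehicle.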

[6] = read-out: Cytochrome P450 (CYP1A1), CYP1A1 (gene 1543); assay: LTEA_HepaRG_CYP1A1: Life Technologies and Expression Analysis (LTEA) Assay for Cytochrome P450 (CYP1A1) using HepaRG (AID 2283454); conditions: mRNA level, 48 h; actives raise or lower the signal
Outline: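 Differentiated human HepaRG cells, after 48 h plating, exposed in duplicate for 48 h in serum-free induction medium to 8 half-log concentrations up to 100 uM in 0.5% DMSO. CYP1A1 mRNA by qRT-PCR, normalized to ACTB/GAPDH/POLR2A; bidirectional fit versus DMSO.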

[7] = read-out: CFLAR gene, CFLAR (gene 8837); assay: LTEA_HepaRG_CFLAR: Life Technologies and Expression Analysis (LTEA) Assay for CFLAR gene using HepaRG (AID 2283455); conditions: mRNA level, 48 h; actives raise or lower the signal
Outline: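 Transcript level by qRT-PCR (normalized to ACTB, GAPDH and POLR2A) after 48 h chemical exposure of HepaRG cells, top concentration 100 uM with half-log steps, 0.5% DMSO vehicle, duplicates; fitted bidirectionally against DMSO baseline.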

[8] = read-out: Forkhead box O1 (FOXO1), FOXO1 (gene 2308); assay: LTEA_HepaRG_FOXO1: Life Technologies and Expression Analysis (LTEA) Assay for Forkhead box O1 (FOXO1) using HepaRG (AID 2283456); conditions: mRNA level, 48 h; actives raise or lower the signal
Outline: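 FOXO1 transcript quantified by qRT-PCR after 48 h chemical exposure (top 100 uM, half-log steps, 0.5% DMSO) of HepaRG cells, housekeeping-normalized (ACTB/GAPDH/POLR2A). Changes fitted in both directions relative to vehicle.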

[9] = CEETOX_H295R_TESTO: CeeTox H295R High-throughput Steroidogenesis Assay for Testosterone (TESTO) (AID 2283457); conditions: actives raise or lower the signal
Outline: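 H295R adrenal cells, passage ≤10, exposed to chemicals for 48 h. Testosterone in medium measured by MTBE extraction and HPLC-MS/MS against a 7-point standard curve. Bidirectional fit versus DMSO; MTT viability checked in the same wells.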

[10] = read-out: growth arrest and DNA damage 45 (GADD45A), GADD45A (gene 1647); assay: LTEA_HepaRG_GADD45A: Life Technologies and Expression Analysis (LTEA) Assay for growth arrest and DNA damage 45 (GADD45A) using HepaRG (AID 2283458); conditions: mRNA level, 48 h; actives raise or lower the signal
Outline: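 HepaRG, 48 h exposure, 8 conc. (top 100 uM, half-log steps), 0.5% DMSO vehicle, duplicates. Read-out: qRT-PCR mRNA level, housekeeping-normalized (ACTB/GAPDH/POLR2A). Curves fit bidirectionally vs DMSO baseline.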

[11] = read-out: Forkhead box O3 (FOXO3), FOXO3 (gene 2309); assay: LTEA_HepaRG_FOXO3: Life Technologies and Expression Analysis (LTEA) Assay for Forkhead box O3 (FOXO3) using HepaRG (AID 2283459); conditions: mRNA level, 48 h; actives raise or lower the signal
Outline: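 FOXO3 transcript measured by qRT-PCR (normalized to ACTB, GAPDH, POLR2A) after 48 h exposure of HepaRG cells in serum-free induction medium. Duplicates, eight half-log concentrations up to 100 uM, 0.5% DMSO; gain or loss fitted against DMSO.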

[12] = read-out: ABC Transporter (ABCB1), ABCB1 (gene 5243); assay: LTEA_HepaRG_ABCB1: Life Technologies and Expression Analysis (LTEA) Assay for ABC Transporter (ABCB1) using HepaRG (AID 2283460); conditions: mRNA level, 48 h; actives raise or lower the signal
Outline: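 ABCB1 transcript level measured by TaqMan qRT-PCR against three housekeeping genes after 48 h chemical exposure of differentiated HepaRG cells. Top concentration 100 uM, half-log steps, eight points, 0.5% DMSO vehicle; bidirectional fit relative to DMSO.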

[13] = read-out: growth arrest and DNA damage 45 (GADD45B), GADD45B (gene 4616); assay: LTEA_HepaRG_GADD45B: Life Technologies and Expression Analysis (LTEA) Assay for growth arrest and DNA damage 45 (GADD45B) using HepaRG (AID 2283461); conditions: mRNA level, 48 h; actives raise or lower the signal
Outline: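 Differentiated human HepaRG cells in serum-free induction medium exposed 48 h in duplicate to eight concentrations, top 100 uM, half-log steps, 0.5% DMSO. GADD45B mRNA by TaqMan qRT-PCR, normalized to ACTB, GAPDH, POLR2A; bidirectional fit versus DMSO.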

[14] = read-out: ABC Transporter (ABCC3), ABCC3 (gene 8714); assay: LTEA_HepaRG_ABCC3: Life Technologies and Expression Analysis (LTEA) Assay for ABC Transporter (ABCC3) using HepaRG (AID 2283462); conditions: mRNA level, 48 h; actives raise or lower the signal
Outline: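 Differentiated human HepaRG cells exposed 48 h in serum-free induction medium, 0.5% DMSO vehicle, 8-point half-log series to 100 uM in duplicate. ABCC3 mRNA by qRT-PCR, normalised to ACTB, GAPDH, POLR2A; bidirectional fit vs DMSO.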

[15] = read-out: ABC Transporter (ABCB11), ABCB11 (gene 8647); assay: LTEA_HepaRG_ABCB11: Life Technologies and Expression Analysis (LTEA) Assay for ABC Transporter (ABCB11) using HepaRG (AID 2283463); conditions: mRNA level, 48 h; actives raise or lower the signal
Outline: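 ABCB11 transcript levels quantified by TaqMan qRT-PCR against three housekeeping genes after 48 h chemical exposure of HepaRG cultures. Concentrations up to 100 uM in half-log steps, 0.5% DMSO vehicle; both induction and suppression scored.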

[16] = read-out: ABC Transporter (ABCC2), ABCC2 (gene 1244); assay: LTEA_HepaRG_ABCC2: Life Technologies and Expression Analysis (LTEA) Assay for ABC Transporter (ABCC2) using HepaRG (AID 2283464); conditions: mRNA level, 48 h; actives raise or lower the signal
Outline: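 Differentiated HepaRG cells in serum-free induction medium exposed 48 h to eight half-log concentrations up to 100 uM, 0.5% DMSO, in duplicate. ABCC2 mRNA measured by qRT-PCR (TaqMan, Fluidigm), normalized to ACTB, GAPDH and POLR2A. Fitted in both directions against DMSO.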

[17] = read-out: Broad substrate specificity ATP-binding cassette transporter ABCG2 (Homo sapiens) (UniProt Q9UNQ0); assay: LTEA_HepaRG_ABCG2: Life Technologies and Expression Analysis (LTEA) Assay for ABC Transporter (ABCG2) using HepaRG (AID 2283465); conditions: mRNA level, 48 h; actives raise or lower the signal
Outline: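 ABCG2 transcript was quantified by TaqMan qRT-PCR against three housekeeping genes in HepaRG cells. Cells were treated in duplicate for 48 h across an 8-point half-log series up to 100 uM, with 0.5% DMSO vehicle. Gain or loss versus DMSO was fit.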

[18] = read-out: ATP-citrate lyase (ACLY), ACLY (gene 47); assay: LTEA_HepaRG_ACLY: Life Technologies and Expression Analysis (LTEA) Assay for ATP-citrate lyase (ACLY) using HepaRG (AID 2283466); conditions: mRNA level, 48 h; actives raise or lower the signal
Outline: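 ACLY mRNA quantified by qRT-PCR on Fluidigm arrays against three housekeeping genes, after 48 h chemical treatment of HepaRG cells (top concentration 100 uM, half-log steps, 0.5% DMSO vehicle). Up- or down-regulation fitted relative to DMSO.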

[19] = read-out: Peroxisomal acyl-coenzyme A oxidase 1 (ACOX1) gene, ACOX1 (gene 51); assay: LTEA_HepaRG_ACOX1: Life Technologies and Expression Analysis (LTEA) Assay for Peroxisomal acyl-coenzyme A oxidase 1 (ACOX1) gene using HepaRG (AID 2283467); conditions: mRNA level, 48 h; actives raise or lower the signal
Outline: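 ACOX1 transcript levels were quantified by TaqMan qRT-PCR against three housekeeping genes after 48 h chemical exposure of differentiated human HepaRG cells. Exposure used eight half-log steps topping at 100 uM, 0.5% DMSO vehicle, in duplicate. Bidirectional curve fits were made relative to DMSO.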

Measured: AC50

Chain of Fatty acid synthase (Homo sapiens) (P49327 whole entry, looked up): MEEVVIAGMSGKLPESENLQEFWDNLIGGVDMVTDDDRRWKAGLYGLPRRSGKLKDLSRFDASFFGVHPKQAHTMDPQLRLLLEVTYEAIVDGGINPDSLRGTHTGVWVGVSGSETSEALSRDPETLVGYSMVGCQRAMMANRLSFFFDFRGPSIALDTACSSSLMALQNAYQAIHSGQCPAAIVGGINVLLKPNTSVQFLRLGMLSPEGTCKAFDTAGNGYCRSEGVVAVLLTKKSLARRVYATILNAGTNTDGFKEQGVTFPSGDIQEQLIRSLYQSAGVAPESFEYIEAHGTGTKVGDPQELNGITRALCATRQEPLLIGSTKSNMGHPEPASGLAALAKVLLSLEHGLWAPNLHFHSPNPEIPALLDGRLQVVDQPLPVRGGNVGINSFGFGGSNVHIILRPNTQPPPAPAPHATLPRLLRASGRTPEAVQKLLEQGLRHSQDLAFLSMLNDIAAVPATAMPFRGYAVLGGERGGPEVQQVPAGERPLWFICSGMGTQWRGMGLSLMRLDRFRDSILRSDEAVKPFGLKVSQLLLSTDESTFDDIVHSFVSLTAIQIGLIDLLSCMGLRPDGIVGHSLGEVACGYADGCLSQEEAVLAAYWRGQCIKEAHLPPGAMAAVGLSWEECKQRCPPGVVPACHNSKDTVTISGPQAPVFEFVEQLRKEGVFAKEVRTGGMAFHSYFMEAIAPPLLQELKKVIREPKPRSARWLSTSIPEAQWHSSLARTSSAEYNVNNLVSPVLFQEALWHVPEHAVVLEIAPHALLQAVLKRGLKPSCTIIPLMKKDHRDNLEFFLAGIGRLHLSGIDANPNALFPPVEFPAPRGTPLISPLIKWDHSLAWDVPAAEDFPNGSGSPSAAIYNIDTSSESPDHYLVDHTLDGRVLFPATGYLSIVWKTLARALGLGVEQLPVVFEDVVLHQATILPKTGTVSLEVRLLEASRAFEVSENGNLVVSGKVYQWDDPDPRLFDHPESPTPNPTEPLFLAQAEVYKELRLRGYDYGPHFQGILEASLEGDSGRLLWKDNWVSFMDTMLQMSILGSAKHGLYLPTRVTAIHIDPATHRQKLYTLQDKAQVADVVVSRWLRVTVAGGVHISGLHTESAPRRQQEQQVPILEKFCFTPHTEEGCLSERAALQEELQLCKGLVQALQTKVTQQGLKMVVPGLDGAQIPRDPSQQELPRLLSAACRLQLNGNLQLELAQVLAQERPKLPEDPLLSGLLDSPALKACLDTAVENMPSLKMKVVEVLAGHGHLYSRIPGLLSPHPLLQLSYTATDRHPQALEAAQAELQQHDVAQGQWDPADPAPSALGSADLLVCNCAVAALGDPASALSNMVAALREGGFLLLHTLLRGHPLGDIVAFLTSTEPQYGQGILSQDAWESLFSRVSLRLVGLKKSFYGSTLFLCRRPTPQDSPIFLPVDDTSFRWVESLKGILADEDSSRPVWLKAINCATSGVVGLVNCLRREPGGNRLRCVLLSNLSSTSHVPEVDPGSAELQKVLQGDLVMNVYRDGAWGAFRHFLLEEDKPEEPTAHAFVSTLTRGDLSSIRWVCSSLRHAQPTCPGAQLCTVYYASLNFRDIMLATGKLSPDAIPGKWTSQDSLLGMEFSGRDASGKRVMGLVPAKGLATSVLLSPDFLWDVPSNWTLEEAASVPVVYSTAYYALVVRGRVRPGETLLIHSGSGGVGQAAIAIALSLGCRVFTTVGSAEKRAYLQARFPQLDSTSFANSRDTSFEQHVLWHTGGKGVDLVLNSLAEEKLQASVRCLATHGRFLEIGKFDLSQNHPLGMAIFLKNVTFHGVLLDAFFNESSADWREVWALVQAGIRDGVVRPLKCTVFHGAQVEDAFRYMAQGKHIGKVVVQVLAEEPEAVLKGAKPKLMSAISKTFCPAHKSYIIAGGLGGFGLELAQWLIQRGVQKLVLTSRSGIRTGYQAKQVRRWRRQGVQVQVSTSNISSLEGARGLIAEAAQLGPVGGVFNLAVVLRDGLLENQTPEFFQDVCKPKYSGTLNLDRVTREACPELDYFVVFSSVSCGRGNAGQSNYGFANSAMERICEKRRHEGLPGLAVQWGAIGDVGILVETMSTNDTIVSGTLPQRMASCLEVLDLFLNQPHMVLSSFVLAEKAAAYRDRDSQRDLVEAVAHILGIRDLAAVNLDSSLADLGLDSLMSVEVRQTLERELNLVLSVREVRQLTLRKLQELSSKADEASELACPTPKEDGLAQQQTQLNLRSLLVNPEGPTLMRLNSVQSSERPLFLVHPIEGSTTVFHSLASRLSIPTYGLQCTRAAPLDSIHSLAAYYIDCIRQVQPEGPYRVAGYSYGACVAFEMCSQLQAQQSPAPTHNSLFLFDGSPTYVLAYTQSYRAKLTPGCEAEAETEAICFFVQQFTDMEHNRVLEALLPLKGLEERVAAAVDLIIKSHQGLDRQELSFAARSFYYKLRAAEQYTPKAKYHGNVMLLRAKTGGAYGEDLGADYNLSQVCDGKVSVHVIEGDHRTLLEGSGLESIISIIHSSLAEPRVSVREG
Chain of Broad substrate specificity ATP-binding cassette transporter ABCG2 (Homo sapiens) (Q9UNQ0 whole entry, looked up): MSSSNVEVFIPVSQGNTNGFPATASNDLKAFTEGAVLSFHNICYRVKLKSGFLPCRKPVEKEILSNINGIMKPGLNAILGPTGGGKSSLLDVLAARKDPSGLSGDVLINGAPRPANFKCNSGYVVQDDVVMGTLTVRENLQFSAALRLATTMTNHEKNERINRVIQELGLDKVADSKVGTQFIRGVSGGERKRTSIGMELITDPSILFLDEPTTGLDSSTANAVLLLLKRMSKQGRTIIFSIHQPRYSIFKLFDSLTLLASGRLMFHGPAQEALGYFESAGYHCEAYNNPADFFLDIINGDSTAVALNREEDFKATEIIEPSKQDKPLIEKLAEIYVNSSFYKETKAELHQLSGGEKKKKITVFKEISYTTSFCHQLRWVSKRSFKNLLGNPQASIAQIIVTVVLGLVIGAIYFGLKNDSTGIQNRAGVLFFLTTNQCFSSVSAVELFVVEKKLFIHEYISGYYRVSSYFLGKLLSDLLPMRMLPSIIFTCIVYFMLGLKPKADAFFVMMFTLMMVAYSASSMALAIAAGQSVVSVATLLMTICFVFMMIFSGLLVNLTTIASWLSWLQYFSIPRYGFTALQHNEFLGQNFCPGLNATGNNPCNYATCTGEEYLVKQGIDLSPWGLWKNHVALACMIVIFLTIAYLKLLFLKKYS

COc1ccc(S(=O)(=O)N2C(=O)[C@@](c3ccccc3OC)(N3C[C@H](O)C[C@H]3C(=O)N(C)C)c3cc(Cl)ccc32)c(OC)c1
inactive: [2] | [6] | [7] | [9] | [11] | [12] | [13]
active: [1] 22.7 µM | [3] 84.9 µM | [4] 85.5 µM | [5] 43.3 µM | [8] 35.9 µM | [10] 87.9 µM | [14] 50 µM | [15] 14.9 µM | [16] 31.4 µM | [17] 11.7 µM | [18] 90.5 µM | [19] 17.6 µM
